Assay results taken from the supplement of paper PMC11417369.
± gives the standard deviation of the averaged measurements. The full ranking holds about 25,000 sequences; the median of “ln(normalized median fluorescence intensity)” is about 8.9, and the highest 2% start at about 10. This is one part of a sample in which the highest values are shown more often than they occur.

test system: PfAP2-LT AP2 domain (GST-tagged); experiment: gcPBM binding intensity (ln(normalized median fluorescence intensity)); higher = stronger DNA binding
Summary of the method: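 After 1 h on an Agilent 4 × 180k array of primer-extended double-stranded 36-bp intergenic genomic probes and negative controls, bound GST-tagged P. falciparum DNA-binding domains were detected with Alexa488 anti-GST antibody and scanned at 488 nm. The domains had been expressed in E. coli, and binding took place in 1× PBS with 1% milk, 0.2 mg/ml BSA, 0.5% salmon testes DNA and 0.03% Triton X-100. Binding intensity is the highest Masliner-normalised natural-log median intensity across replicate spots of either probe orientation.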

Sequence | gcPBM binding intensity (ln)
ATTAAAAAAATTAAAAGTACACATATTTCAATGATA [XGTACX_site5606] | 8.43 ± 0.41
ATCTCTATGATATATACACACAAATATACAAAAAAA [CACACA_site6605] | 8.96 ± 0.45
CTTCATAAAAATTGCACACATATAATAATGTACATA [CACACA_site2212] | 8.96 ± 0.36
TGATAATAAGCATACACACACACACTAGAAAAAAAA [CACACA_site4558] | 10.1 ± 0.38
TATTCCCCCAAACACACACACACACCCACATACCAC [CACACA_site2304] | 10.5 ± 0.13
TATACGCAGAAACACACACACATACACCCACATACA [CACACA_site1723] | 10 ± 0.26
GTAGAGAAAAAAATGTGGACACAAAAAATAAAAAGG [XGTACX_site4058] | 8.96 ± 0.45
AGGATATGCAGACACACACACATATAGATTTATATA [CACACA_site7100] | 9.56 ± 0.43
TTTTTTAAAATATGGACACACATATATATATCTGTA [CACACA_site5535] | 8.88 ± 0.38
CACACGCACGGACACACACACATATAAAATCTATAT [CACACA_site6428] | 9.85 ± 0.57
CACACCCACAGACACACACACACATATATAATATAT [CACACA_site594] | 10.2 ± 0.54
TACGCTCCCAGACACACACACACACCGATATAATAT [CACACA_site8098] | 9.89 ± 0.23
ATTTAATAAAAAAAAAAAATATTGTAGAATATGATG [GTGCAC_negctrl_site195] | 8.27 ± 0.52
CAAAAAATTCAACACACACACACACCGATAAATAAA [CACACA_site8330] | 10.11 ± 0.071
CATATACACCAACACACACACACACCCACAAAAAAA [CACACA_site496] | 10.1 ± 0.27
TATAATGGTTCTGGTGTGCACCATGACAGAATCAAG | 8.82 ± 0.38
TTATTATTTTATAACACACACATATATATTATATCT [CACACA_site1434] | 9.11 ± 0.35
TTTTGTTGATTTATATCTGTAGGGTTTAATATAACA [XGTACX_negctrl_site174] | 8.51 ± 0.33
CGCCCACAGATATATACACACATATATAAATAAATA [CACACA_site6877] | 9.04 ± 0.33
AAAAAAAAAAAACACACACACACACCCATATATAAA [CACACA_site1170] | 9.995 ± 0.064
TGAACTCATAGGAAAACACACATATGTGCAATATAT [CACACA_site6231] | 9.12 ± 0.36
ATATATATATATATATGTACATATGTCAACTGTCTA [XGTACX_site8636] | 10.1 ± 0.43
TTATTGCGCACAATTTGTACATATATATATATAGAA [XGTACX_site7573] | 8.84 ± 0.4
TATATATATTATAATACATGCGGTGATGAAAGTTAT [TGCATGCA_site924] | 9.07 ± 0.58

Sequence | gcPBM binding intensity (ln)
TATAACATAAAACACACACACATACATACACAAAAA [CACACA_site1804] | 10.1 ± 0.15
TGAACTCACGAGCACACACACACATATATATATATA [CACACA_site8248] | 10.3 ± 0.25
TATAAAAGTAGACACACACACATATAAATATAAATA [CACACA_site6567] | 9.66 ± 0.27
TTTTAAGTTTTTGAATGTACGTAATTTGTAAATTCT [XGTACX_site2448] | 8.49 ± 0.47
GTTAATTATTAAATTTGTACTCATATATATTATATA [XGTACX_site6862] | 8.71 ± 0.53
CTTATATGAAGCCTCTTTATTCATAAATAAGAATAA [TGCATGCA_negctrl_site120] | 8.21 ± 0.38
ATAAAAAAAGGACACACACACATATATTTATTTATA [CACACA_site7438] | 9.71 ± 0.19
AAAAAAAAAAAAAAAAAAAAAAAAAAATATATATAT [CACACA_negctrl_site271] | 8.74 ± 0.28
ACAAAATAAAGACACACACACAAACACAAAAAAATA [CACACA_site7568] | 10.1 ± 0.38
AAGGTATTTATAACTACACACTTATTTATAACCTAA [CACACA_site6194] | 8.7 ± 0.43
CATAAATACAGATATACACACATATATATATATATA [CACACA_site4528] | 9.7 ± 0.45
GTTCATAAATTAAACACACACACACCGCTGGATACC [CACACA_site5779] | 9.77 ± 0.16
ATAAGAAGAAGAAAAACACACATATGTAGATATATA [CACACA_site7469] | 9.01 ± 0.42
TATGTGCACCCATGTACATGCGGACATATGTTATAT [TGCATGCA_site383] | 9.04 ± 0.42
ATATATAAAATTATATGTACATATATAATATATATA [XGTACX_site529] | 8.77 ± 0.39
ATAATTAACAAATACACACACACACGCCCACAAAAA [CACACA_site6389] | 10 ± 0.11
TATAGATACCTATACACACACACACGGACATATATA [CACACA_site7585] | 10 ± 0.25
CAAAAATAAACTATAGTACACACTTATTATTATGAA [CACACA_site2702] | 8.8 ± 0.49
AACAATATATTGATATTATTTTAAGTGATTATATAT [XGTACX_negctrl_site205] | 8.57 ± 0.33
AAAAATTATGGACACACACACATATATATATATATT [CACACA_site4717] | 9.8 ± 0.11
TACATATAAAAGTACACACACACACCCATATATATA [CACACA_site941] | 10.1 ± 0.3
AAAAAAAAAAAAAAGACACACATATATATATATATA [CACACA_site633] | 10.1 ± 0.13
CACCCATACAGACATACACACACATATATATTAATA [CACACA_site8077] | 9.67 ± 0.27
AGCTCGGAAAAATTAGCATGCAAAAAAAAAAAAAAA [TGCATGCA_site658] | 8.59 ± 0.58

Sequence | gcPBM binding intensity (ln)
AGCACCCACCAACACACACACACACCCACCCACCCA [CACACA_site8011] | 10.3 ± 0.11
TTTAAATACAGACATACACACATACACGCACATATA [CACACA_site6400] | 9.49 ± 0.37
TTCGTTATATTTTGATGTACTGATTCATATATATAT [XGTACX_site1835] | 9.09 ± 0.42
TAAATAAATAAAAAAACACACATATAAATATAAATA [CACACA_site7815] | 8.9 ± 0.52
ATAAAAAAAGGACACACACACATATATATATATATA [CACACA_site5662] | 10.46 ± 0.05
GTTTATATTAAACAAACACACACATATATATATATA [CACACA_site8749] | 9.57 ± 0.18
AAAAATGAAAGGTGTACACATACAAACATAGAAAGA [CACACA_site5020] | 9.38 ± 0.52
AGTAATTTAAGGAATACACACAAGAAAAAAATAAGA [CACACA_site6177] | 9.13 ± 0.61
AAAGAAAAAAAAAAAAAAAAAAAAAAAATTATACAT [CACACA_negctrl_site7] | 8.45 ± 0.64
ATTTTTTTTTTTTTTTTGGGGGGGTATACTTTTAAA [CACACA_negctrl_site1020] | 10.6 ± 0.2
ATTATGCACGGACACACACACACACCCCTAAAAAAT [CACACA_site5426] | 10.1 ± 0.32
TATTAAACTTGACACACACACACACGCATATATAAA [CACACA_site6496] | 10.1 ± 0.14
TAACCATACATACATACACACACACCCACATATATA [CACACA_site8951] | 9.95 ± 0.13
TACCAATAAATGAAGGTGCGTGCTTGCCTTTGCTAT | 8.95 ± 0.31
CATAATAGTTATAAAATACACACCAGGCATGATAAA [CACACA_site329] | 9 ± 0.4
TATACATATATATATATATATAGATATATTCACGTG [XGTACX_negctrl_site265] | 9.31 ± 0.21
AAAAGATAATTATGCACACACACACCCAGACACAAC [CACACA_site5428] | 10.34 ± 0.021
AAAAAAATTACATATCCATTTTAACATAATAAATAG [GTGCAC_negctrl_site618] | 8.33 ± 0.45
TGGTAATACCCATACACACACACATACCCATATATA [CACACA_site5509] | 9.76 ± 0.33
TATTTTTTAAAAATGGGTACACATAAATAAATAAAT [XGTACX_site7643] | 8.58 ± 0.45
TTTATTTATTAATACACACACACACGCCCACAAAAT [CACACA_site6253] | 9.995 ± 0.05
ATAAATAAAACAACAGTGCAATAAAATTAGTTGAGG | 9.07 ± 0.54
AGTATACTCAAACACACACACACAAAAAAAAAAAAA [CACACA_site4398] | 9.88 ± 0.58
CACACCCACCAACACACACACACACCCACCCATATA [CACACA_site366] | 10.3 ± 0.12

Sequence | gcPBM binding intensity (ln)
AATAACCACAGACACACACACATATAAATATAAATA [CACACA_site7631] | 10 ± 0.46
AAAAAAAAAAAACACACACACAAAAAAAAATATATA [CACACA_site1105] | 9.85 ± 0.54
AGAACCATATATAAATGTACATGTTAATATGAATAA [XGTACX_site130] | 8.93 ± 0.42
TACAGACATACATACACACATACATACAGACATACA [CACACA_site1941] | 9.43 ± 0.38
AAACAAAAAAATTGAAATAAAATGAAGTAAATGAAC [TGCATGCA_negctrl_site129] | 8.9 ± 0.66
GCTTATTAATATCATACACACATAGATATATTTATA [CACACA_site3104] | 8.91 ± 0.39
ATTTTTATTTTATATACACACAATAATAATATAATA [CACACA_site4015] | 8.62 ± 0.36
AAAAAAAAAAAACATACACACACACTAATATTTATA [CACACA_site8038] | 9.6 ± 0.23
ATATTCTGATTTTAGATGCACTTCGTTAACAAAATA [GTGCAC_site9958] | 8.49 ± 0.35
AACATATAAAAATGTGCACACACACCCATATATATA [CACACA_site1525] | 9.79 ± 0.3
AGGGAATAATATTAATGTACATATATGAACTTGTTT [XGTACX_site6089] | 8.93 ± 0.43
AAAAAAAAAAAAAAAACACACATATATATATATATA [CACACA_site2436] | 10.095 ± 0.0071
AAAAAAAACAGACACACACACACATATACATACATA [CACACA_site2665] | 10.3 ± 0.17
TATTTTTTTTCGTAATGTACATAAAAAATGCAAAAA [XGTACX_site8491] | 8.27 ± 0.36
AAAAAAAAAAAACACACACACACACCCATATACATA [CACACA_site2664] | 10.31 ± 0.085
ATATTCTTTTTATGTGGTACTAATTTTTTTTTTTTA [XGTACX_site3791] | 8.66 ± 0.57
TTTTATTTTTAAGGATGTACTCAATTGTTTATATAC [XGTACX_site3965] | 8.85 ± 0.4
TATATATTAAAATAATCACACACATCAATTAATGGT [CACACA_site8331] | 9.09 ± 0.42
TTTTTTCAATAAATAATCGTATATTGAATAATAATA [CACACA_negctrl_site822] | 8.07 ± 0.37
TATGCACCCAGACACACACACACAACTAAAAAATAA [CACACA_site2567] | 9.8 ± 0.35
AAAAAGAAATATTTATGTACATAATAATAATATTTT [XGTACX_site4693] | 8.63 ± 0.44
